In publication PMC4336329 (PLoS ONE, 2015):
About 14,000 (4.5%) of roughly 310,000 compounds showed an effect of 50% or more. Effects have a minus sign here. Many of the other results were omitted from the sample, so strong results are more common in it than they were.

molecular target: human ether-à-go-go-related gene (hERG) potassium channel (human, UniProt Q12809); test: primary screen, population patch clamp on CHO cells stably expressing hERG; higher = less effect of the substance
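Note: peak tail current of the secondary pulse compared with the same well before compound.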

Sequence of human ether-à-go-go-related gene (hERG) potassium channel (Q12809 whole entry, looked up): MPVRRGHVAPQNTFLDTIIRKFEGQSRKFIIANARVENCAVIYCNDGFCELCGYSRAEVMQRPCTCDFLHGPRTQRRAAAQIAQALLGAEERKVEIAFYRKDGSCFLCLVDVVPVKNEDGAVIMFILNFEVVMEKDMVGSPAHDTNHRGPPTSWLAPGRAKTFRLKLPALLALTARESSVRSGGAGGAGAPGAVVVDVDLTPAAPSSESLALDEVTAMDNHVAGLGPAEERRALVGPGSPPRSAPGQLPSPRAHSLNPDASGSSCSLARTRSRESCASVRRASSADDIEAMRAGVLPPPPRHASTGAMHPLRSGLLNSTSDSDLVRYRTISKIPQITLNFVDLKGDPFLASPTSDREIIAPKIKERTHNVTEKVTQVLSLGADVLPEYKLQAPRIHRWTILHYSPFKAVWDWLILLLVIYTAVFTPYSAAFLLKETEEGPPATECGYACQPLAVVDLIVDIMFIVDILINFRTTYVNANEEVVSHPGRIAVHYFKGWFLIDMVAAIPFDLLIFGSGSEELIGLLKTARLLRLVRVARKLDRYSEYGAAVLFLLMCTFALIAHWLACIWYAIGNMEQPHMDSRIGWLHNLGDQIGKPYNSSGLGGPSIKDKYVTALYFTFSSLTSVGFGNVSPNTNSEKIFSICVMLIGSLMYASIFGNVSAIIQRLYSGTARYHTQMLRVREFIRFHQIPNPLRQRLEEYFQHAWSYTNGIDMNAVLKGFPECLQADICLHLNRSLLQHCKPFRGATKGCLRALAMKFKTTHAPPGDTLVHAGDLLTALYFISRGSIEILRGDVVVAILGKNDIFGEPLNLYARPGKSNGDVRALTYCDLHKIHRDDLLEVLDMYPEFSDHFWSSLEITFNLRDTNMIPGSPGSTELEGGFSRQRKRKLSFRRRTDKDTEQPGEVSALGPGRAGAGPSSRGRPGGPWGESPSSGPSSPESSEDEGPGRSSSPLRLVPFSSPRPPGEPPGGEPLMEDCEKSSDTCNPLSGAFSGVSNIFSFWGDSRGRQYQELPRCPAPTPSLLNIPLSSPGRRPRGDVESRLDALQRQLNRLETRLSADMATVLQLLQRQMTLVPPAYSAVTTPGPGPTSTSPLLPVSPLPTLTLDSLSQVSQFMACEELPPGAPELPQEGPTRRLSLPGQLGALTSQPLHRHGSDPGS

Compound	hERG current change (%, negative = inhibition) at 10uM
Cc1nn(C)cc1CN1CCC(n2nccc2NC(=O)CCCc2ccccc2)CC1	-3.27%
c1coc(-c2cc(C3CCNCC3)[nH]n2)c1	15.5%
COc1ccc(C(CNC(=O)CSc2ccccc2F)N2CCOCC2)cc1 (stereo not drawn)	10.7%
CN(C)CCCN(C(=O)COc1ccccc1)c1nc2ccc(Cl)cc2s1.Cl	-67.1%
COc1ccc(C2C(C#N)=C(/N=C/N3CCOCC3)OC3=C2C(=O)CC(C)(C)C3)cc1OC (stereo not drawn)	-13.5%
CC(C)CN(Cc1cc2ccccc2[nH]c1=O)C(=O)c1cccnc1	-1.54%
CCN(CC)CCN(C(=O)CCOc1ccccc1)c1nc2ccc(F)cc2s1.Cl	-8.61%
Cc1ccc(C[n+]2c(-c3ccc(C)cc3)cc(-c3ccc(C)cc3)cc2-c2ccc(C)cc2)cc1.[O-][Cl+3]([O-])([O-])[O-]	-75.6%
CCN(C(=O)COc1ccccc1[N+](=O)[O-])C1CCS(=O)(=O)C1 (stereo not drawn)	0.104%
O=[N+]([O-])c1ccc2c(c1N1CCCCC1)=NC1(CCCCC1)[N+]=2[O-]	-8.78%
O=C(Cc1ccc(-n2c(=O)c3ccccc3n(Cc3ccccc3Cl)c2=O)cc1)NCC1CCCO1 (stereo not drawn)	-1.93%
Cc1cc(Cl)ccc1OC(C)C(=O)OCC(=O)Nc1ccc2[nH]c(=O)[nH]c2c1 (stereo not drawn)	-3.04%
COc1ccc(-n2c(O)c(C=NCCCn3ccnc3)c(=O)[nH]c2=O)cc1	14.1%
CC1CC(OCC(O)CN2CCCCC2C)CC(C)(C)C1.Cl (stereo not drawn)	-25.8%
CC1CN(C(=O)c2ccccc2OCc2ccc(Cl)cc2Cl)CC(C)O1 (stereo not drawn)	-37.7%
COc1ccc(-c2c(C#Cc3ccsc3)c3ccccc3n2C)cc1	-6.31%
COc1ccccc1-n1cnnc1SCC(=O)c1ccc[nH]1	-0.89%
CCCCCN(C(=O)CCC(=O)OCc1cccc(Cl)c1)c1c(N)n(CCCC)c(=O)[nH]c1=O	8.16%
Cc1ccccc1C(=O)Nc1ccccc1NC(=O)c1ccccc1Br	25.4%

Compound	hERG current change (%, negative = inhibition) at 10uM
CCc1cc(C(=O)N2CCc3c([nH]c4ccccc34)C2c2ccc(OC)cc2F)no1 (stereo not drawn)	15.7%
COc1ccc(CC(=O)N/N=C(/C)CC(=O)N(C)c2ccccc2)cc1	9.63%
COc1cc(S(=O)(=O)NCc2ccccn2)c(OC)cc1Cl	-1.73%
Cc1ncccc1C(=O)N1CCCC(C(=O)c2ccc3c4c(cccc24)CC3)C1 (stereo not drawn)	-13.2%
CC(=O)c1ccc(OCc2cc(C(=O)NCCc3ccc(Cl)cc3)no2)cc1	-29.7%
CCCn1c(CN2CCN(C(=O)c3ccco3)CC2)nc2c1c(=O)n(C)c(=O)n2C	-10.3%
CCC/C=C1/CCCOC(C(=O)NCc2cc(C)n(C)n2)(C(F)(F)F)C1 (stereo not drawn)	5.48%
Cc1cc(Cl)ccc1OCC(=O)OCC(=O)NC1CCS(=O)(=O)C1 (stereo not drawn)	-12.2%
CCOC(=O)N1CCN(Cc2nc3cc(NC(=O)c4ccco4)ccc3n2CC)CC1	-58%
CCCCCC(=O)Nc1cccc2ccccc12	-2.38%
O=C(CSc1nc(-c2ccco2)cc(C(F)(F)F)n1)N1CCN(Cc2ccccc2)CC1	-58.8%
CN(C)c1ccc(NC(=O)c2ccc(COc3cccc(Cl)c3)o2)cc1	0.95%
O=C(C1CCCO1)N1CCN(C(c2ccccc2)c2ccccc2)CC1 (stereo not drawn)	0.514%
Cc1cc(C)c2nc(N(CCCN(C)C)C(=O)c3ccc(S(=O)(=O)N4CCCCCC4)cc3)sc2c1.Cl	-20.3%
O=C(CSc1nn(-c2ccccc2)c(=S)s1)Nn1cnnc1	14.8%
CN(C)CC#CCC(O)(c1ccccc1)c1ccccc1	-2.15%
COc1ccc(CCn2c(=N)c(C(=O)NCc3ccco3)cc3c(=O)n4cccc(C)c4nc32)cc1	-75.6%
COc1ccc(C2CC(c3ccc(Cl)cc3Cl)Nc3nc(N)nn32)cc1OC (stereo not drawn)	-18.7%
Cc1nn(C)cc1C(C)NC(=O)c1cc(COc2cccc3cnccc23)on1 (stereo not drawn)	13.9%

Compound	hERG current change (%, negative = inhibition) at 10uM
O=C(CSc1n[nH]c(-c2ccncc2)n1)NCCc1ccccc1	13.2%
COc1ccc(C2=NOC(Cn3nc(C(=O)NCc4cccs4)cc3-c3ccccc3)C2)cc1 (stereo not drawn)	-51.3%
O=C(CNS(=O)(=O)/C=C/c1ccccc1)OC1CCOC1=O (stereo not drawn)	15.9%
O=C1CC(c2ccc(F)cc2)Cc2nc(N3CCN(c4ccccc4)CC3)ncc21 (stereo not drawn)	1.48%
O=S(=O)(c1ccc(Cl)cc1)c1nc(-c2ccco2)oc1N1CCOCC1	-55.4%
COc1ccc(NC(=O)CN(C)C(=O)C(C)Sc2ccccc2)cc1 (stereo not drawn)	5.43%
CC1CCN(CCn2c(=S)[nH]c3cc4c(cc3c2=O)OCO4)CC1	-27.4%
Cc1ccc(C#N)c(SCc2ccccc2[N+](=O)[O-])n1	2.72%
COc1ccc(OCC(O)CN2CCN(c3ccc(OC)cc3)CC2)cc1.Cl (stereo not drawn)	-37.7%
COc1ccc(Cl)cc1C(=O)Nc1ccccc1N1CCN(C)CC1	-79.3%
Cc1ccc2c(c1)N(C(=O)CCC(=O)NCCCN1CCN(C)CC1)CC(C)O2 (stereo not drawn)	9.95%
CC(C)Oc1ccc(C(=O)NN2C(=O)NC3(CCCCC3)C2=O)cc1	1.38%
COc1cc(Cl)c(C)cc1NC(=O)c1ccc2c(c1)OCO2	19%
CC(=O)Nc1ccc(NCc2cccs2)cc1	6.07%
CCN(CC)CC#CC(O)(c1ccccc1)c1ccccc1	-42.5%
Cc1nc2sc(C(c3ccccc3)N3CCN(C(=O)c4ccco4)CC3)c(O)n2n1 (stereo not drawn)	8.97%
Br.O=C(Cn1c(NCCCO)nc2ccccc21)c1ccc(F)cc1	-9.54%
COc1ccccc1-c1nc2n(n1)C(c1cccs1)C(C(=O)Nc1cccnc1)=C(C)N2 (stereo not drawn)	-31.7%
CCN1C(=O)c2ccccc2Sc2ccc(C(=O)NCCC(C)C)cc21	-7.94%
